Mdm2 MdmX PPI: human Mdm2/MdmX binding inhibition | O15151+Q00987 | SaOS-2 split-luciferase Mdm2/MdmX complementation, luminescence | inhibition, % at 8 µM | 330,000 compounds, 3% hits | AID 485346;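 active means inhibition of at least 50% at 8 µM in the primary screen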
Target sequence (O15151 whole entry, looked up): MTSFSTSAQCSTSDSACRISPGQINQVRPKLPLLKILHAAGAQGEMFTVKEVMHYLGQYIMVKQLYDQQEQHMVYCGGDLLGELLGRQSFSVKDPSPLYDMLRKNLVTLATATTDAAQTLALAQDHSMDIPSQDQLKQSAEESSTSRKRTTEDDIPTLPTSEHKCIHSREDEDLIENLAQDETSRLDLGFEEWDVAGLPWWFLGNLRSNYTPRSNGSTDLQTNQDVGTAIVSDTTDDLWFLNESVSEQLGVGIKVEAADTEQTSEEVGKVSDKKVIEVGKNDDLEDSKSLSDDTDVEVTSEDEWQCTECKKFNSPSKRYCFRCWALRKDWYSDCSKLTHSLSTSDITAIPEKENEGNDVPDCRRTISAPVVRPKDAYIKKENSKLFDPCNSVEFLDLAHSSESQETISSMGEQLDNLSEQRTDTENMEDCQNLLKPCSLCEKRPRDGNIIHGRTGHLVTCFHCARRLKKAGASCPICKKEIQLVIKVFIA
Target sequence (Q00987 whole entry, looked up): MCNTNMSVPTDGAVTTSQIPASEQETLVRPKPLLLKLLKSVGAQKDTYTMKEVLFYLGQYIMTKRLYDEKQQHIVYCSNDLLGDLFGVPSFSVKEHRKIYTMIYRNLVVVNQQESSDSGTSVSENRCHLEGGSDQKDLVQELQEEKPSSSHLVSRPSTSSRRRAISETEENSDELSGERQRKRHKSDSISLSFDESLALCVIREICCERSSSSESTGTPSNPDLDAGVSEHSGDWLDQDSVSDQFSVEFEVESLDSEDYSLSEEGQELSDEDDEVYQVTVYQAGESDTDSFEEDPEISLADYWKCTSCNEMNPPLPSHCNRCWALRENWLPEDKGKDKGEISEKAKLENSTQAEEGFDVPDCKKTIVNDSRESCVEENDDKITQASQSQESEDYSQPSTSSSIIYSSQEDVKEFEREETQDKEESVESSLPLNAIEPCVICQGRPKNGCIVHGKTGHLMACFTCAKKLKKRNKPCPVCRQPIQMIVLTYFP
MPTP inh: inhibitors of mitochondrial permeability transition pore. inhibition, % at 10 µM. AID 602449. isolated mouse mitochondria, Ca2+ swelling absorbance, 30 min. 360,000 compounds, 1.4% hits;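 active means inhibition of 50% or more, scaled per plate between neutral and stimulator controls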;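 further: 0% = DMSO wells given calcium and 100% = 1 mM EGTA wells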
Calb FLC: C. albicans growth modulation with fluconazole; C. albicans CaCi-2 (fluconazole-resistant clinical isolate) + fluconazole, Alamar Blue growth, 48 h; growth inhibition, % (concentration not given with the values); 300,000 compounds, 0.57% hits;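 active means growth inhibition above about 58% in most replicates, limit read from the data, passing the limit was not always enough; inconclusive means exactly half the replicates above a set limit; inactive means most replicates below a set limit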;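 further: all wells also contain fluconazole at 8 µg/ml as a sub-toxic cotreatment; 0% = median of DMSO wells and 100% = median of geldanamycin control wells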
Beta apoptosis: beta cell apoptosis inhibition. INS-1E cytokine-induced death, ATP luminescence, 48 h; percent of positive-control rescue, neutral wells zero. protection from apoptosis, % (concentration not given with the values). 300,000 compounds, 0.8% hits. AID 435005;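 active means Every replicate reaches about 75%, or at least half do and their mean reaches it too, limit read from the data; inconclusive means At least half of replicates reach the limit but their mean does not; inactive means Under half of replicates reach the limit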;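 further: 0% = cytokine-treated negative control wells and 100% = positive control rescue; higher means more ATP so stronger rescue from cytokine killing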
CSC inhib: cancer stem cell inhibition; cancer stem cell-like cells viability, luminescence; inhibition, % at 7.5 µM; 300,000 compounds, 1.1% hits; AID 2717; in the data active means inhibition above about 75%; inconclusive means no clear call, values can overlap the other calls; tested in HMLE shEcad cells
* marks the source's active call; other numbers are inactive results. This is a sample that favours compounds with a hit; in the whole collection about 4.8% have one here.

For CCCn1c(NC(=O)CCS(=O)(=O)c2ccc(C)cc2)nc2ccccc21 the results were Mdm2 MdmX PPI 8.8, MPTP inh 0.3, Calb FLC 6.8, Beta apoptosis -5.0 and CSC inhib 2.1.
CCOC(=O)/C(=C\c1ccc(OC(F)F)cc1)C1=Nn2c(nnc2-c2ccc(Cl)cc2)SC1 was read as MPTP inh 2.4, Calb FLC inconclusive, Beta apoptosis 130.6* and CSC inhib 99.7*.
`O=C(Cn1c(-c2ccccc2)c[n+]2ccsc12)c1ccc([N+](=O)[O-])cc1` gave Mdm2 MdmX PPI -15.4, MPTP inh 0.5, Calb FLC -11.0, Beta apoptosis 94.3* and CSC inhib 21.8.
For O=C(NCc1ccccc1)C1c2ccccc2Oc2ccccc21 the results were Mdm2 MdmX PPI 0.3, MPTP inh -1.6, Calb FLC 117.8*, Beta apoptosis -5.8 and CSC inhib -14.7.
CC(C)(C)c1nc(-c2ccccc2)nc2c1OCCC2 was read as Mdm2 MdmX PPI 3.6, MPTP inh 9.0, Calb FLC -2.6, Beta apoptosis -5.4 and CSC inhib 49.7.
Screening COc1ccc(/C=C2\SC(=O)N(CC(=O)NNC(=O)c3ccccc3O)C2=O)cc1 returned Mdm2 MdmX PPI 10.8, MPTP inh -2.0, Calb FLC 25.2, Beta apoptosis 3.0 and CSC inhib 34.7.
`Cc1cccc(NC(=O)c2ccc([N+](=O)[O-])s2)c1C` gave Mdm2 MdmX PPI 22.9, MPTP inh 7.8, Calb FLC 31.0, Beta apoptosis 105.4* and CSC inhib 48.6.
CCCc1ccc(C(=O)NNc2ccc(F)cc2)cc1 was read as Mdm2 MdmX PPI 26.3, MPTP inh 2.8, Calb FLC 76.6*, Beta apoptosis -9.7 and CSC inhib 94.4*.
Cc1ccc(NC(=O)CSC2=C(C#N)C(c3ccco3)C3=C(CCCC3=O)N2)cc1 (stereo unspecified) was read as Mdm2 MdmX PPI -7.5, MPTP inh 1.1, Calb FLC -3.3, Beta apoptosis -12.1 and CSC inhib 24.1.
For Cc1ccccc1CS(=O)(=O)c1ccc(C(=O)N2CCOCC2)cc1[N+](=O)[O-] the results were Mdm2 MdmX PPI 37.8, MPTP inh 2.7, Calb FLC 2.5, Beta apoptosis -34.9 and CSC inhib -8.2.
Screening CSc1ccc(S(=O)(=O)Nc2ccc(S(=O)(=O)Nc3ccc(C)cc3)cc2)cc1 returned Mdm2 MdmX PPI 17.6, MPTP inh 0.8, Calb FLC 59.1, Beta apoptosis 1.4 and CSC inhib 11.2.
For Cc1cccc2sc(NNC(=O)c3ccc(S(=O)(=O)N4CCCC(C)C4)cc3)nc12 (stereo unspecified) the results were MPTP inh 25.3, Calb FLC -0.6, Beta apoptosis 102.4* and CSC inhib 127.6*.
Cn1nc(CC(=O)Nc2ccc3c(c2)OCCO3)c2ccccc2c1=O was read as Mdm2 MdmX PPI 30.7, MPTP inh 33.4, Calb FLC -6.6, Beta apoptosis 75.4* and CSC inhib 1.2.
Screening Cc1ccccc1N1C(=O)c2ccccc2N2C(=O)c3ccccc3C12 (stereo unspecified) returned Mdm2 MdmX PPI 17.0, MPTP inh 3.2, Calb FLC -3.0, Beta apoptosis 2.2 and CSC inhib -0.1.
Screening COC(=O)[C@@]12C[C@@H](CC(=O)N3CCN(C(=O)c4ccco4)CC3)C(=O)N(Cc3ccccc3)C1=CCC(C)(C)C2 returned MPTP inh 1.3.
COc1ccc2[nH]cc(CCNC(=O)/C=C/[C@H]3O[C@@H](n4cnc5c(NC(=O)c6ccccc6)ncnc54)[C@H](O)[C@@H]3O)c2c1 was read as MPTP inh 0.3.
Screening COc1ccc(N(C(=O)c2snc(C(N)=O)c2N)C(C(=O)NCc2ccc(F)cc2)c2ccc(O)cc2)cc1 (stereo unspecified) returned Mdm2 MdmX PPI 8.1, MPTP inh 0.7, Calb FLC 12.1, Beta apoptosis 13.1 and CSC inhib 8.4.
For O=C(C(=O)N1CCC(Cc2ccccc2)CC1)c1ccccc1Br the results were MPTP inh 0.2.
`COC(=O)C1C(=O)C2=C(CC1C)NC(=O)CC2c1cccc(C)c1` (stereo unspecified) gave Mdm2 MdmX PPI -6.5, MPTP inh 1.0, Calb FLC -1.9, Beta apoptosis 12.8 and CSC inhib 101.0*.
Screening Cc1cc(C(=O)COC(=O)Cc2n[nH]c(=O)c3ccccc23)c(C)n1-c1ccc2c(c1)OCO2 returned Mdm2 MdmX PPI 25.4, MPTP inh 22.1, Calb FLC 6.8, Beta apoptosis 5.4 and CSC inhib 18.4.
`O=C(Nc1cccc(-c2csc(Nc3cccc(C(F)(F)F)c3)n2)c1)c1ccccc1` gave Mdm2 MdmX PPI 43.2, MPTP inh 1.5, Calb FLC 3.7, Beta apoptosis 16.3 and CSC inhib 130.4*.
Screening COC(=O)[C@@]1(Cc2ccc(F)cc2)[C@H]2C(CC(=O)C(=O)N3CCCC3)C(=O)C[C@H]2CN1C(=O)c1ccccc1 (stereo partly specified) returned MPTP inh -1.5.
CC(C)=CCC[C@H](C)C[C@@H]1Cc2[nH][nH]c(=O)c2[C@H](c2ccc(F)cc2)O1 was read as MPTP inh -2.7.
Screening COc1ccc(C(=O)c2sc3nc(-c4ccccc4)ccc3c2N)cc1 returned Mdm2 MdmX PPI -10.7, MPTP inh 3.8, Beta apoptosis -1.6 and CSC inhib 40.8.
Cc1nonc1C(=O)N/N=C/c1ccc([N+](=O)[O-])o1 was read as Mdm2 MdmX PPI -11.9, MPTP inh 2.9, Calb FLC 82.4*, Beta apoptosis -1.9 and CSC inhib -5.5.
Cc1cc(NC(=O)c2cc(-c3ccncc3)nc3ccccc23)ccc1Br was read as Mdm2 MdmX PPI 44.0, MPTP inh 1.5, Beta apoptosis 10.9 and CSC inhib 86.2*.
COC(=O)c1c(-c2ccc(OC)cc2)oc2ccc(-c3cc(OC)c(OC)c(OC)c3)cc12 was read as Mdm2 MdmX PPI 18.2, MPTP inh 0.9, Calb FLC -10.2, Beta apoptosis 1.6 and CSC inhib 100.3*.
For O=C1C=CC(=O)N1CCCCCCN1C(=O)C=CC1=O the results were Beta apoptosis 65.2 and CSC inhib 102.3*.
`O=C(NC(=S)Nc1ccccc1O)c1ccc(Cl)cc1Cl` gave Mdm2 MdmX PPI -10.6, MPTP inh 0.4, Calb FLC 111.2* and CSC inhib -9.8.
Screening Fc1cccc2sc(Nc3nnc(-c4ccco4)o3)nc12 returned Mdm2 MdmX PPI 3.9, MPTP inh 1.1, Calb FLC 85.2*, Beta apoptosis 27.5 and CSC inhib 23.3.
`CCOC(=O)Cc1csc(NC(=O)c2ccc3ncsc3c2)n1` gave Mdm2 MdmX PPI 5.8, MPTP inh 0.2, Calb FLC 116.3*, Beta apoptosis 0.3 and CSC inhib -2.6.
Screening COc1cc(N/N=C/c2ccccc2O)ncn1 returned Mdm2 MdmX PPI 43.0, MPTP inh -3.9, Calb FLC 43.7, Beta apoptosis 87.5* and CSC inhib 23.0.
Screening Cc1ccccc1Cn1cc(NC(=O)c2cc3nc(-c4ccco4)cc(C(F)(F)F)n3n2)cn1 returned Mdm2 MdmX PPI 0.1, MPTP inh 0.0, Calb FLC 11.3, Beta apoptosis 7.8 and CSC inhib -7.0.
For O=C(/C=C/c1ccc2c(c1)OCO2)Nc1ccc(Cl)cn1 the results were Mdm2 MdmX PPI -101.5, MPTP inh 1.4, Calb FLC -48.7, Beta apoptosis 17.3 and CSC inhib 88.2*.

Assay outcomes: PubChem, several laboratories
